Reference: PubChem BioAssay AID1645886 (National Center for Advancing Translational Sciences (NCATS), 2021)
Where “and” joins values, the source holds several entries; their conditions need not be identical. Equal entries are not always repeated. Among all 16,000 compounds or so, about 260 (1.6%) were called active. Roughly 14% stayed inconclusive and do not appear here. Calls follow the shape of the dose curve; as a rule, active = well fitted inhibition curve with a large enough effect; inconclusive = small, poorly fitted or top-dose-only effect; inactive = no such curve, though single readings can be large or run the other way. This excerpt belongs to a sample that is enriched for actives. A structure can be active in one record and inactive in another. *1 amine or outer side, *2 acyl side, *3 side chain or, on linkers, in order; H or OH if unused. Where a SMILES comes first, the peptide text is derived from it. Bridges are numbered along the chain shown (N, C = ends). [ ]: non-standard residue; d: D form. The star is where a group is joined. X12 = NC1=N[C@@H]([C@H](N[*:1])C(=O)[*:2])C[C@H](O)N1; ΔAla(Z-3-ureido) = NC(=O)N/C=C(\N)C(=O)O; β3hOrn = NCCC[C@H](N)CC(=O)*; Dap = NC[C@H](N)C(=O)O

target: Rap guanine nucleotide exchange factor 4 (Homo sapiens) (UniProt Q8WZA2); experiment: Validation qHTS for antagonist of cAMP-regulated guanine nucleotide exchange factor 4 (EPAC2); conditions: EPAC2 Rap1B BODIPY-GDP exchange, fluorescence; series mostly up to 112 µM; activity, negative = inhibition: at the top concentration; also: nearly all actives have a fitted effect of over 40% in size
Source text: Principle Investigator: Xiaodong Cheng Ph.D. The University of Texas Medical Branch, […], TX MLPCN Grant: NS066510 In multi-cellular eukaryotic organisms, the effects of cAMP are transduced by two ubiquitously-expressed intracellular cAMP receptors, the classic protein kinase A/cAMP-dependent protein kinase (PKA/cAPK) and the more recently discovered exchange protein directly activated by cAMP/cAMP-regulated guanine nucleotide exchange factor (EPAC/cAMP-GEF). Both PKA and EPAC are ubiquitously expressed in all tissues, and an increase in intracellular cAMP levels will lead to the activation of both PKA and EPAC. Therefore, careful dissections of the individual role and relative contribution of EPAC and PKA within the overall cAMP signaling in various model systems are critical for further elucidating the mechanism of cAMP signaling. To date no EPAC-specific antagonists and agonist, as well as isoform-specific agonists have been reported, and developing EPAC-specific pharmacological probes to determine the physiological functions that EPAC play in the overall cAMP-mediated signaling remains a major challenge within the research field. Furthermore, identified regulators of EPAC may lead to new mechanism-based therapeutic strategies specifically targeting the EPAC / cAMP-signaling components as EPAC has been implicated to play important roles in major human pathological conditions such as diabetes, heart disease, and cancer. This qHTS will be used to screen the Molecular Libraries Small Molecule Repository (MLSMR) as a concentration-titration series using the NCGC unique quantitative screening (qHTS) platform to find activators for EPAC1. In addition, this assay will also be used as a counterscreen for the EPAC2 qHTS. This fluorescent based assay is developed and validated for EPAC1 that measures exchange using EPAC effector Rap1 complex with BODIPY-GDP, a GDP analog with a tethered fluorophores. Activators are identified by monitoring the change in fluorescence signal as the exchanged free BODIPY-GDP has a reduced fluorescence compared to Rap1-bound BODIPY-GDP. Increase in signal (activation) is the desired outcome for the EPAC1 agonist while no activity in this assay is desired for the EPAC2 agonist counterscreen. Reference: [1] de Rooij, J., Zwartkruis, F. J., Verheijen, M. H., Cool, R. H., Nijman, S. M., Wittinghofer, A., and Bos, J.L. (1998) Nature 396, 474-477.
Briefly, three uL of reagents (100 nM EPAC2, 250 nM RAP1B-BODIPY-GDP, 50 uM GDP) were dispensed into a 1536-well Greiner black solid-bottom medium binding assay plate. Controls and test compounds (23 nL) were transferred to the plate via a Kalypsys pin tool equipped with a 1536-pin array. The plates were centrifuged at 1,000 rpm for 15 seconds followed by 5 minute incubation at room temperature. The assay plates were read at 5 minute intervals for 30 minutes in the ViewLux plate reader using 480nm excitation and 540nm emission filters. The results were normalized to the agonist positive control of 6.5 mM cAMP.
Potency is read from the fitted curve at half-maximal effect.

Sequence of Rap guanine nucleotide exchange factor 4 (Homo sapiens) (Q8WZA2 whole entry, looked up): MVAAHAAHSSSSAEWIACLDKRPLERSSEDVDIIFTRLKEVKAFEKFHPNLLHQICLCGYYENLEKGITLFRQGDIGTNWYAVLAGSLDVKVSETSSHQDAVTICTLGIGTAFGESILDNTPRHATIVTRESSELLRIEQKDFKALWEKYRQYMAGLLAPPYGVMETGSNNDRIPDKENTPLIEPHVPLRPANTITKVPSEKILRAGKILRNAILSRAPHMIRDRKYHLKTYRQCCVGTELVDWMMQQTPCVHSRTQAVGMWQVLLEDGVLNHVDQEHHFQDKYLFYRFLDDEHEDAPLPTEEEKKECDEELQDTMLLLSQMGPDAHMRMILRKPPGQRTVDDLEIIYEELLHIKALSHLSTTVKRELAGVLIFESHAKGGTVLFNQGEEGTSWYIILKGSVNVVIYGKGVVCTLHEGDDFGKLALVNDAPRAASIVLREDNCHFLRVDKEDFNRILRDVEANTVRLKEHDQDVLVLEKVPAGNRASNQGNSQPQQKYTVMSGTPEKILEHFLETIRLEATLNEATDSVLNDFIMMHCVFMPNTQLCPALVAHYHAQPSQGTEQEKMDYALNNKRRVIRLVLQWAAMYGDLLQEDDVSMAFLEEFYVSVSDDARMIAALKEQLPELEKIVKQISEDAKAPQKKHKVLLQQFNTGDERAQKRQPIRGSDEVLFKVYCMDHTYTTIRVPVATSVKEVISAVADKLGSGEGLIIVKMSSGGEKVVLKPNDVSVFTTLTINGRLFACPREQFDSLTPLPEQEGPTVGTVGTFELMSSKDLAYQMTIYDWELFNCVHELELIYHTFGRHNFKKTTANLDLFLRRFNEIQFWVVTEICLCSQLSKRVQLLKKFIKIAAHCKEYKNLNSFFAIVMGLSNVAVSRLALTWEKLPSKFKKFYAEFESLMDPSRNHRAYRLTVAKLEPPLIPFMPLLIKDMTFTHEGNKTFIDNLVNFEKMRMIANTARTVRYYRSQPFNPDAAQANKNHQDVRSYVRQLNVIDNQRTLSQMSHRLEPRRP

Compound | activity, negative = inhibition | Potency
Cc1c(O)cc(O)c2c(=O)c(-c3ccc(O)cc3)coc12 | -5.64% (inactive) | 
CCC1(C2CCN(Cc3cccnc3)CC2)NC(=O)N(CC2COc3ccccc3O2)C1=O (stereo not given) | -20.3% (inactive) | 
CCCCC/C=C\C/C=C\CCCCCCCCCC(=O)O | -26.6% [at 11.4 µM] (inactive) | 
C/C=C/C=N/NC(=O)c1ccncc1 | -17.4% (inactive) | 
CC(C)NC(=O)N1CCC2(CC1)CCN(C(=O)c1cccn1C)CC2 | -21.4% (inactive) | 
NCCC[C@H](N)CC(=O)N[C@H]1CNC(=O)[C@H]([C@H]2C[C@H](O)NC(N)=N2)NC(=O)/C(=C/NC(N)=O)NC(=O)[C@H](CO)NC(=O)[C@H](CO)NC1=O (β3hOrn-[Dap]SS[ΔAla(Z-3-ureido)][X12]; lactam 1-C) | -5.63% (inactive) | 
Cc1nc2cnc(N3CCN(C)CC3)nc2n(C[C@H]2CCCO2)c1=O | -7.61% (inactive) | 
COc1ccccc1-c1ccnc(-n2ncc(C(=O)NCCCN3CCOCC3)c2C)n1 | -2.97% (inactive) | 
Cc1cccc(-c2cc(=O)c3cc(C)ccc3o2)c1 | -23.6% (inactive) | 
CCS(=O)(=O)N(C)[C@@H]1c2cc(C#N)ccc2OC(C)(C)[C@H]1O | -18.9% (inactive) | 
Nc1ccccc1N |  | inactive
Cc1noc(C)c1-c1cc(NCc2cccnc2)ncn1 | -28.3% (inactive) | 
COCCN1CCN(C(=O)c2sc3ncnc(NCC4CCCO4)c3c2C)CC1 (stereo not given) | -8.65% (inactive) | 
CS(=O)(=O)N1CCC2(CC1)CN(c1ccncc1)C2 | -32.4% (inactive) | 
Cc1nnc(C(=O)NC(C)(C)c2nc(C(=O)NCc3ccc(F)cc3)c(O)c(=O)n2C)o1 | 13.2% (inactive) | 
CCCC1C(=O)N2C(N(C)C)=Nc3ccc(C)cc3N2C1=O (stereo not given) | -16.8% [at 56.6 µM] (inactive) | 
O=S(=O)(c1ccccc1)N1CCC2(CC1)CN(Cc1nccs1)C2 | -23.4% (inactive) | 
CCNc1ncc2ncc(=O)n(CCc3ccccc3)c2n1 | -6.79% (inactive) | 
Cn1c(=O)c(-c2ccccc2)nc2cnc(N3CCNCC3)nc21 | -20.6% (inactive) | 
O=C(Nc1cccc(F)c1)N1CC2(CCN(C(=O)c3csnn3)CC2)C1 | -28.5% (inactive) | 
COC(=O)c1c(OCc2ccc(F)cc2)cc(=O)n2c1CCN(Cc1ccc3cccnc3c1)CC2 | -20.7% (inactive) | 
CCOC(=O)N1CCC(N2CCOc3ccc(CN4CCC(O)(c5cccnc5)CC4)cc3C2)CC1 |  | 79.4 µM (active)
c1ccc2c(Nc3ccncc3)nc(-c3ccoc3)nc2c1 | -19% (inactive) | 
O=C(Nc1cccc(F)c1)N1CCC2(CC1)CCN(S(=O)(=O)c1ccccc1)CC2 | -22% (inactive) | 
CC(C)c1cc(C(=O)N2CCOc3ccc(CN4CCC(Oc5cccnc5)CC4)cc3C2)n[nH]1 | -9.89% (inactive) | 

Compound | activity, negative = inhibition | Potency
CC(C)=CC1C(C(=O)O)C1(C)C (stereo not given) | -11.1% (inactive) | 
CC(C)NC(=O)N1CC[C@@]2(CCCN(C(=O)c3ccco3)C2)C1 | -26.8% (inactive) | 
COC(=O)N1CCC2(CCCN(Cc3ccccc3OC)C2)CC1 | -12.2% (inactive) | 
N#Cc1ccc(CN2CCCC3(CCN(C(=O)c4ccco4)CC3)C2)cc1 | -18.6% (inactive) | 
COc1cc(=O)n2c(c1C(=O)NC(C)c1ccco1)CCN(Cc1cc(C)cc(C)c1)CC2 (stereo not given) | 8.46% (inactive) | 
CC(C)c1ccc2c(c1)c(SC(C)(C)C)c(CC(C)(C)C(=O)O)n2Cc1ccc(Cl)cc1 |  | inactive and 50.1 µM (active)
COc1ccccc1CNc1ncnc2ccc(-c3c(C)noc3C)cc12 | -16% (inactive) | 
N#Cc1ccccc1-c1ccc2ncnc(NCc3cccnc3)c2c1 | -5.3% (inactive) | 
NCCC(=O)c1ccccc1N | -11% (inactive) | 
COc1cccc(Cn2c(=O)c(-c3ccccc3)nc3cnc(OC)nc32)c1 | -28.4% (inactive) | 
CN1CCN(c2ncc3nc(-c4ccc(Cl)cc4)c(=O)n(-c4ccccc4)c3n2)CC1 | -24.2% (inactive) | 
COc1ccc(NC(=O)N2CC3(CCN(C(=O)c4cccn4C)CC3)C2)cc1 | -24.9% (inactive) | 
CC[N+](C)(CC)CCC[n+]1c(-c2ccccc2)c2cc(N)ccc2c2ccc(N)cc21 |  | 50.1 µM (active)
COc1ccccc1C(=O)N[C@@H]1c2ccccc2C2(CCN(C(=O)c3csnn3)CC2)[C@H]1OC | -9.95% (inactive) | 
COc1ccc(CC(N)C(=O)NC2C(O)[C@H](n3cnc4c(N(C)C)ncnc43)O[C@@H]2CO)cc1 (stereo not given in full) | -11.5% (inactive) | 
COc1ccc2c(c1)CCc1cnc(-n3ncc(C(=O)NCc4cccnc4)c3C3CC3)nc1-2 | 6.6% (inactive) | 
CN[C@@H]1[C@H](O[C@H]2[C@H](O[C@H]3[C@H](O)[C@@H](O)[C@H](N=C(N)N)[C@@H](O)[C@@H]3N=C(N)N)O[C@@H](C)[C@]2(O)CO)O[C@@H](CO)[C@H](O)[C@H]1O | -7.91% (inactive) | 
COC(=O)C1CCCCN1Cc1ccc2c(c1)CN(Cc1cc(OC)c3c(c1)OCO3)CCO2 (stereo not given) | -25.8% (inactive) | 
Cc1c(S(=O)(=O)O)oc2c1C(=O)C(=O)c1c-2ccc2c1CCCC2(C)C |  | 44.7 µM (active)
CC(C)(C)c1ccc(C(=O)C[N+]2(C)CCCc3ccccc32)cc1 (stereo not given) | -5.47% (inactive) | 
O=C1c2c(O)cccc2[C@@H]([C@@H]2O[C@H](CO)[C@@H](O)[C@H](O)[C@H]2O)c2cc(CO)cc(O)c21 | -22.2% (inactive) | 
COc1ccc(F)c(CN2CCC3(CCC(CNC(=O)c4ccn(C)n4)O3)CC2)c1 (stereo not given) | -3.57% (inactive) | 
Cc1cnc(CNc2cc(-c3c(C)noc3C)ncn2)cn1 | -8.53% (inactive) | 
CC(=O)O[C@]1(C(C)=O)CC[C@H]2[C@@H]3CCC4=CC(=O)CC[C@]4(C)[C@@]3(F)[C@@H](O)C[C@@]21C | -8.39% (inactive) | 
COCCn1c(=O)c(CCc2ccccc2)nc2cncnc21 | -6.11% (inactive) | 
